Screens deposited in PubChem BioAssay by National Center for Advancing Translational Sciences (NCATS).
Cruzain inh noDet – cruzain (T. cruzi) inhibition without detergent; P25779; purified cruzain, Z-FR-AMC fluorescence, no detergent; Potency, µM, most hits filed as inhibitors; 200,000 compounds, 2.3% hits; AID 1476; note: nearly all actives have a fitted effect of over 40% in size
Target sequence (P25779 123-467 limits assumed): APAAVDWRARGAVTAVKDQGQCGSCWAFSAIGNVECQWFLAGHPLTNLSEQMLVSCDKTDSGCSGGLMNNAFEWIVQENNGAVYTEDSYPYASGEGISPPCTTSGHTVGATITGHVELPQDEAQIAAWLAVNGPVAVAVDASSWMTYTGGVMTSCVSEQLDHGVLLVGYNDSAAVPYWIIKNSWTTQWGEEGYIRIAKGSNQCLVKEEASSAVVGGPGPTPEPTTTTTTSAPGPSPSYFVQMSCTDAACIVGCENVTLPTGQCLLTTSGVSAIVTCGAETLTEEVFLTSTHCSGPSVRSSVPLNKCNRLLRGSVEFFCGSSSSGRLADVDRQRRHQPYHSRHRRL
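Detergent-free condition (0.00005% Triton X-100) in acetate buffer pH 5.5 with DTT. 1.5 nM enzyme and compound were pre-mixed 15 min, then 2 uM Z-FR-AMC substrate added; reaction progress from fluorescence change between first and third reads (60 s).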
Cruzain Triton – blocks cruzain activity in presence of Triton detergent; purified cruzain, Z-FR-AMC fluorescence, 0.01% Triton; Potency, µM, most hits filed as inhibitors; P25779; AID 1478; 200,000 compounds, 0.43% hits; note: nearly all actives have a fitted effect of over 40% in size
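Cruzain (1.5 nM) preincubated 15 min at RT with compound in 100 mM sodium acetate pH 5.5, 5 mM DTT, 0.01% Triton X-100. Reaction started with 2 uM Z-FR-AMC; AMC fluorescence (ex 360/em 450 nm) change over 60 s gave rate.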
Hits are given with their value. Most compounds without a hit are left out; they make up all but 2.4% or so of the library. Calls come from the whole dose curve; as a rule, active = well fitted curve in the direction sought with a large enough effect; inconclusive = small, poorly fitted or top-dose-only effect, or another doubt; inactive = no such curve, though single readings can be large; an effect the other way counts as inactive or inconclusive.

Results for Cc1ccc(-c2nnc3n2N=C(c2ccccc2)CS3)cc1 ?
Cruzain inh noDet: inactive; Cruzain Triton: inactive

How did Cc1cccc(OCC(=O)NCc2ccncc2)c1C do in these assays?
Cruzain inh noDet: inactive; Cruzain Triton: inactive

What do the screens show for `CCCC/C=C/C(NC(=O)c1ccccc1)c1ccccc1` (configuration not stated)?
Cruzain inh noDet: inactive; Cruzain Triton: inactive

Results for O=C(Nc1ccc2oc(=O)ccc2c1)c1cc2ccccc2o1 ?
Cruzain inh noDet: inactive; Cruzain Triton: inactive

How did Cc1cc(OCC(=O)N(C)C)c2c(-c3ccccc3)cc(=O)oc2c1 do in these assays?
Cruzain inh noDet: inactive; Cruzain Triton: inactive

Results for COc1ccc(CNC(=O)C(=O)Nc2c3c(nn2-c2ccccc2)CSC3)cc1 ?
Cruzain inh noDet: 25µM; Cruzain Triton: inactive

Results for O=C(Nc1ccc(F)cc1)NC1CCCCC1 ?
Cruzain inh noDet: inactive; Cruzain Triton: inactive

How did Cc1ccc(NC(=O)/C=C/c2ccc([N+](=O)[O-])s2)cc1 do in these assays?
Cruzain inh noDet: 32µM; Cruzain Triton: inactive

Results for COc1ccc(NC(=O)CN2C(=O)COc3ccc(S(=O)(=O)Nc4ccccc4)cc32)cc1OC ?
Cruzain inh noDet: inactive; Cruzain Triton: inactive

How did CCc1cccc(C)c1NC(=O)c1cc(S(=O)(=O)N(Cc2ccc(C(=O)OC)cc2)Cc2ccc(OC)c(OC)c2)ccc1F do in these assays?
Cruzain inh noDet: inactive; Cruzain Triton: inactive

What do the screens show for `Cc1ccc(N(C)C(CNS(=O)(=O)c2ccccc2)c2ccccc2)cc1` (configuration not stated)?
Cruzain inh noDet: inactive; Cruzain Triton: inactive

How did Fc1cccc(Cl)c1CNc1n[nH]c(-c2ccco2)n1 do in these assays?
Cruzain inh noDet: inactive; Cruzain Triton: inactive

What do the screens show for `CCc1ccc(C2C(C#N)=C(N)SC(N)=C2C#N)cc1`?
Cruzain inh noDet: inactive; Cruzain Triton: inactive

What do the screens show for `O=C(c1cc2sccc2n1Cc1ccccc1)N1CCN(c2nc3ccccc3s2)CC1`?
Cruzain inh noDet: 7.9µM; Cruzain Triton: inactive

What do the screens show for `COc1ccccc1NS(=O)(=O)c1cc(NC(=O)Nc2ccccc2)ccc1N1CCCCC1`?
Cruzain inh noDet: 3.2µM; Cruzain Triton: inactive

What do the screens show for `COc1ccc2c(c1)cc1c(=O)n(CC(=O)NCCCc3ccccc3)nc(C)n12`?
Cruzain inh noDet: inactive; Cruzain Triton: inactive

Results for Cc1sc(NC(=O)C2CCCC2)c(C#N)c1C ?
Cruzain inh noDet: inactive; Cruzain Triton: inactive

How did COC(=O)/C=C1\SC(=NC(=O)c2cccc(Cl)c2)NC1=O do in these assays?
Cruzain inh noDet: inactive; Cruzain Triton: 14.1µM

What do the screens show for `COC(=O)C1(C(=O)OC)C[C@H]2CON=C2[C@H]1c1ccccc1`?
Cruzain inh noDet: inactive; Cruzain Triton: inactive

What do the screens show for `COc1ccccc1Oc1ccc2c(c1)C(=O)N(c1ccc(O)cc1)C2=O`?
Cruzain inh noDet: 20µM; Cruzain Triton: inactive

How did CCc1nn2c(=O)cc(COC(=O)Cc3ccccc3)nc2s1 do in these assays?
Cruzain inh noDet: inactive; Cruzain Triton: inactive

How did Cc1cc(C)cc(C(=O)NCC(c2ccc(N(C)C)cc2)N2CCCC2)c1 (configuration not stated) do in these assays?
Cruzain inh noDet: inactive; Cruzain Triton: inactive

How did C[C@]12C[C@@](C)(C=C1/C=C/c1ccc(F)cc1)C(=O)C[C@H]2c1ccc(F)cc1 do in these assays?
Cruzain inh noDet: inactive; Cruzain Triton: inactive

What do the screens show for `COC(=O)c1c(NC(=O)COC(=O)CNC(=O)C2CCCCC2)sc(C)c1C`?
Cruzain inh noDet: 10µM; Cruzain Triton: 4µM

Results for COc1cc(NC(=S)NCCC(c2ccccc2)c2ccccc2)cc(OC)c1 ?
Cruzain inh noDet: 31.6µM; Cruzain Triton: inactive

Results for Nc1nc(Nc2ccccc2)nc2ccccc12 ?
Cruzain inh noDet: 25µM; Cruzain Triton: inconclusive

What do the screens show for `Cc1ccc(N=Nc2c(N)[nH]n3c(=O)cc(-c4ccccc4)nc23)cc1`?
Cruzain inh noDet: inactive; Cruzain Triton: inactive

What do the screens show for `COc1ccc(-c2noc(CSc3nc4ccccc4c(=O)n3-c3ccccc3)n2)cc1OC`?
Cruzain inh noDet: inactive; Cruzain Triton: inactive

Results for Cc1cc(OCCn2cc(C(=O)c3cccs3)c3ccccc32)ccc1Cl ?
Cruzain inh noDet: inactive; Cruzain Triton: inactive

How did O=S(=O)(Nc1ccc(-c2nc3cccnc3s2)cc1)c1ccc(Cl)s1 do in these assays?
Cruzain inh noDet: inconclusive; Cruzain Triton: inactive
